Results: PubChem BioAssay
Where “and” joins values, the source holds several entries; their conditions need not be identical. Equal values may be shown once.

These compounds were tested against Follistatin (Homo sapiens) (UniProt P19883) (assay: follistatin binders on small-molecule microarrays, primary screen, biochemical, small-molecule microarray, 635/667 nm fluorescence (AID 1132)). Settings: FST binding, 635 nm fluorescence, higher = more signal.
Chain of Follistatin (Homo sapiens) (P19883 whole entry, looked up): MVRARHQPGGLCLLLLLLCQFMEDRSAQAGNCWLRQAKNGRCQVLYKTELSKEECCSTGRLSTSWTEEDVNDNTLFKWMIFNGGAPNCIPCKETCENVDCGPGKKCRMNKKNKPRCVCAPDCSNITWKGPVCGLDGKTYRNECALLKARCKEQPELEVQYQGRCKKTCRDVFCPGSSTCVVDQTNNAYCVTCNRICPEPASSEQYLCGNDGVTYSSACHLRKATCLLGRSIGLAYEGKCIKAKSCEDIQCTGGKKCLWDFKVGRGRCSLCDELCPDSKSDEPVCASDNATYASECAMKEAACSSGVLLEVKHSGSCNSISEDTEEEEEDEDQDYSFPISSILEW

SMILES | composite z-score
C=CCN(CCCC)C(=O)C(c1cccs1)N(CCOCCO)C(=O)/C=C\C(=O)O (stereo not given) | -1.31 and -0.249
CC(C)[Si]1(C(C)C)OCc2cc(CCCc3cc4c(c(CCc5ccccc5)n3)[Si](C(C)C)(C(C)C)OC4)nc(CCc3ccccc3)c21 | -0.43 and 0.238
O=C1[C@H]2[C@H]3[C@H](O)[C@H](O)CC(=NOCc4ccccc4)[C@H]3CC[C@H]2C(=O)N1Cc1ccccc1 | 0.659
C=CCN(C(=O)C1N(CCOCCO)C(=O)C2C(C(=O)O)C3C=CC21O3)c1ccc(OC)cc1 (stereo not given) | -2.1 and -2.52
C=CCN(CCCCC)C(=O)C(c1cccs1)N(C(=O)/C=C\C(=O)O)c1c(Cl)cccc1CO (stereo not given) | -1.36 and -2.16
C=C[C@@H](OC)[C@H](O)c1ccc(OCCO)cc1 | -0.286 and -0.426
CC(=O)OC[C@H]1O[C@H](C#CC(C)(C)C)C=C[C@@H]1OC(C)=O | 0.418
C[N+](C)(C)CCCCCCNC(=O)[C@H]1C[C@H]2C(=O)N[C@@H](CCCC[N+](C)(C)C)C(=O)N2[C@H]1c1ccc(O)cc1 | 1.13 and 1.16
COc1ccc(-c2ccc3c(n2)CCCN3CC(O)CN2CCCc3nc(-c4ccc(Br)cc4)ccc32)cc1 (stereo not given) | 0.922 and 0.796
CC(CO)N1C(=O)[C@@H]2C3C(=O)OCCC=C[C@H]3OC23C=CCN(Cn2nnc4ccccc42)C(=O)[C@@H]13 (stereo not given in full) | -0.93 and 0.345
C[C@@]1([C@@H](NC(=O)Cc2ccccc2)c2ccc(-c3ccccc3)cc2)C[C@H]1C1CCCCC1 | 0.153 and -0.222 and -0.138
C=CCN(CCCC)C(=O)C(c1cccs1)N(C(=O)/C=C\C(=O)O)c1c(Cl)cccc1CO (stereo not given) | -2.44 and -1.69
C=C[C@@H](C)[C@@H](O)c1ccc(OCCO)cc1 | -1.14 and -0.506
C=CCN(CCCCC)C(=O)C(c1cccs1)N(CCOCCO)C(=O)/C=C\C(=O)O (stereo not given) | -2.22 and -1.47
CC(C)CCN1CCc2nc(-c3ccccc3)c3c(c2C1)CO[C@@H](C)C3 | 0.785
C=CCN(CCCC)C(=O)C1N(c2ccc(CCO)cc2)C(=O)C2C(C(=O)O)C3C=CC21O3 (stereo not given) | -0.852 and -2.67
C=C[C@H](OC)[C@@H](O)c1ccc(OCCO)cc1 | -1.51 and -0.835
C=C[C@H](C)[C@H](O)c1ccc(O)c2ccccc12 | 0.0456 and 0.32
COC(=O)C1=C(C)N(Cc2ccccc2)[C@]23O[C@](C(=O)OC)(C(=O)N2[C@@H]1c1ccccc1)[C@H]1C(=O)N(c2ccccc2)C(=O)[C@H]13 | 0.516 and 1.01
CN1C(=O)C2CC=C([C@H]3Oc4ccccc4S(=O)(=O)N4CCC[C@@H]34)CC2C1=O (stereo not given in full) | -0.375 and -0.417

SMILES | composite z-score
CC(C)=NOC[C@@H](O)COCc1ccco1 | 0.112
CCOC(=O)NN=C1C[C@@H](O)[C@@H](O)[C@@H]2[C@@H]3C(=O)N(Cc4ccccc4)C(=O)[C@@H]3CC[C@@H]12 | 0.408
COC(=O)C1=C(C)N(Cc2ccccc2)[C@]23O[C@](C(=O)OC)(C(=O)N2[C@@H]1c1ccccc1)[C@H]1CCCC(=O)[C@H]13 | 0.372 and 0.544
C#CCCCON=C1C[C@@H](O)[C@@H](O)[C@@H]2[C@@H]3C(=O)N(C4CCCCC4)C(=O)[C@@H]3CC[C@H]12 | -0.0195
C=C[C@@H](OC)[C@H](O)c1ccc(OC)c(O)c1 | 1.03 and 0.477
CC(C)=NOCc1ccc(-c2cn([C@@H]3COC[C@H]3O)nn2)cc1 | 0.218
CO[C@@H]1C=CCC(=O)N2CCC[C@H]2C(=O)OC[C@H](C)C(=O)OC[C@H]1C | 1.23
CCCCCN1CC=CC23O[C@@H]4C=CCCOC(=O)C4[C@H]2C(=O)N(C(C)CO)[C@@H]3C1=O (stereo not given in full) | -0.11 and -0.0282
COC(=O)[C@@]1(Cc2ccc(OC)cc2)[C@H]2c3cc(C(=O)N(C)C)n(Cc4ccc(O)c(OC)c4)c3C[C@H]2CN1C(=O)c1ccccc1 | 0.231 and 0.715
C=CCN(Cc1ccccc1)C(=O)C(c1cccs1)N(C(=O)/C=C\C(=O)O)c1ccc(CCO)cc1 (stereo not given) | -1.48 and -1.4
CCN1C(=O)[C@H]2[C@H]3[C@H](O)[C@H](O)CC(=NOC)[C@@H]3CC[C@H]2C1=O | 0.0723
C[N+](C)(C)CCCCNC(=O)[C@@H]1C[C@@H]2C(=O)N[C@@H](CCCC[N+](C)(C)C)C(=O)N2[C@@H]1c1cccc(OCCO)c1 | 1.54 and 1.48
CO[C@H]1COC(=O)CC=C[C@H](C)[C@H](OC)COC(=O)[C@@H](C)COC(=O)CC=C[C@@H]1C | 1.13 and 0.8
Cc1cc2c(nc1C)CCCN2CC(O)CN1CCCc2nc(-c3ccc(Br)cc3)ccc21 (stereo not given) | 1.27 and 1.29
COC(=O)C1=C(C)N(Cc2ccccc2)C2=C(C(=O)c3ccccc3)[C@H](c3ccccc3)[C@@](O)(C(=O)OC)C(=O)N2[C@@H]1c1ccccc1 | 0.526 and 0.424
C#CCN1C(/C=C/c2ccccc2)C(=O)OC[C@H]1c1ccccc1 (stereo not given in full) | 1.28 and 0.768
COC(=O)[C@@]1(Cc2ccccc2)[C@H]2c3cc(C(=O)N(C)C)n(Cc4ccc(C)c(F)c4F)c3C[C@H]2CN1C(=O)c1ccccc1 | 0.096 and 1.26
CCOC(=O)[C@@H]1CC2O[C@]23C[C@@H]1C(=O)N1CCC[C@@H]1[C@H]3O[Si](C)(C)C(C)(C)C (stereo not given in full) | -0.568 and 0.342
C=CCN(CCCCC)C(=O)C(c1cccs1)N(C(=O)/C=C\C(=O)O)c1ccc(CCO)cc1 (stereo not given) | -1.43 and -0.996
CC(CO)N1C(=O)[C@@H]2C3C(=O)OCCC=C[C@H]3OC23C=CCN(c2ccc4ccccc4c2)C(=O)[C@@H]13 (stereo not given in full) | -0.0475 and -0.0413
